Results from the supplement of paper PMC5736601.
± gives the uncertainty stated by the source.

What follows are compounds tested on human primary fetal neurons (assay: surviving MAP-2+ neurons after FeSO4 challenge with drug pre-treatment, relative to untreated control (% of untreated control); higher = more neuroprotection against iron toxicity). Conditions: 10 µM; FeSO4 concentration 25-50 µM; 24 h.
Experimental: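 Human fetal primary neurons (96-well, AIM-V serum-free medium) were pre-treated for 1 h with each NINDS Custom Collection II drug at 10 µM, then challenged with FeSO4 (25 or 50 µM). After 24 h they were fixed, stained with anti-MAP-2 and counted by automated imaging (ImageXpress/MetaXpress). MAP-2+ neuron counts were normalised to untreated control wells (100%); values are the mean of 1-4 independent experiments, each in quadruplicate.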

Point of comparison: Cc1ccc(O)cc1.Cc1cccc(O)c1.Cc1ccccc1O, “surviving MAP-2+ neurons” value 6.04 ± 1.1. Against it:
- CN(C)CCOC(c1ccccc1)c1ccccc1.Cn1c(=O)c2[nH]c(Cl)nc2n(C)c1=O — higher, 36.5 ± 5.3
